These results are taken from PubChem BioAssay (Tox21).

Where “and” joins values, the source holds several entries; their conditions need not be identical. Equal values may be shown once. Results filed as inconclusive are left out. Entries that show only a call come without a potency. Some structures have more than one record in an assay (separate samples or runs), and their calls can disagree. Calls of active or inactive are those of the source. The call rests on the fitted dose curve; in most records, active means well fitted curve in the direction sought with a large enough effect in the repeat runs; inconclusive means weak or mixed curves; inactive means no such curve, though single readings can be large; an effect the other way counts as inactive or inconclusive.
Potency means the concentration at half of the fitted maximal effect.

One experiment can be described thus: A CellTox Green Cytotoxicity Assay to monitor cytotoxicity in HEK293 cells - 40 hour (AID 1224871). Further: nearly all actives have a fitted effect of over 45% in size. The note with it: CellTox Green fluorescence; series mostly up to 76.8 µM; cytotoxicity increase: at the top concentration. The essentials: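 Homogeneous no-lysis format: HEK293 cell suspension mixed with CellTox Green reagent, seeded, incubated 5 h at 37 C/5% CO2, then dosed by pintool with compound in DMSO.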
For the molecule `CCC(C)OC(=O)c1ccc(O)cc1` (centres undefined), the Potency entry was “inactive”.
For `C/C=C/C(=O)O`, the Potency result is “inactive”.
The same measure, in the same setting: the same measure for `Cn1cnc([N+](=O)[O-])c1Sc1ncnc2nc[nH]c12`: 34.5 µM (active) and inactive; for `Cc1cccc(N(C)C(=S)Oc2ccc3ccccc3c2)c1`: “inactive”.
Take `O=C=Nc1ccc(Cc2ccc(N=C=O)cc2)cc1`: the Potency entry was “inactive”.
For the molecule `O=CCc1ccccc1`, the Potency entry was “inactive”.
As for `CC(C(=O)O)c1cccc(C(=O)c2ccccc2)c1` (centres undefined), the Potency result is “inactive”.
Regarding `CC(=O)C1(C)CC2=C(CCCC2(C)C)CC1C` (centres undefined), the Potency was 41.6 µM (active).
Consider `c1cc(N(CC2CO2)CC2CO2)ccc1OCC1CO1` (centres undefined), for which the “cytotoxicity increase” value is 10.8% (inactive).
`Nc1ccccc1N`: the Potency was 50.1 µM (active).
Consider `CCOCCOCCO`, for which the Potency result is “inactive”.
For the molecule `CN(C)C(=N)N=C(N)N`, the Potency entry is “inactive”.
In the case of `COC(C)COC(C)COC(C)CO` (centres undefined), the Potency entry was “inactive”.
Turning to `O=C1c2cccc(O)c2C(=O)c2c(O)cccc21`, the Potency entry was “inactive”.
On to `O=C(O)c1ccccc1Nc1cccc(C(F)(F)F)c1`, for which the Potency entry is “inactive”.
On to `Cc1ccc2c(n1)Oc1ccc(C(C)C(=O)OCC(=O)N(C)C)cc1C2` (centres undefined), for which the Potency result was “inactive”.
As to `O=C(Nc1ccc(Cl)cc1)Nc1ccc(Cl)c(Cl)c1`, the Potency result is “inactive and 8.71 µM (active)”.
For `C#C[C@]1(O)CC[C@H]2[C@@H]3CCC4=Cc5oncc5C[C@]4(C)[C@H]3CC[C@@]21C`, the Potency is 49 µM (active).
Regarding `CCCCc1oc2ccccc2c1C(=O)c1cc(I)c(OCCN(CC)CC)c(I)c1`, the Potency is 44 µM (active).
As for `CCCCC(CC)COC(=O)c1ccc(N(C)C)cc1` (centres undefined), the Potency entry was “inactive”.
With `C=CC(C)(CCC=C(C)C)OC(C)=O` (centres undefined), the Potency result was “inactive”.
For the molecule `COc1ccccc1/C=C/C=O`, the Potency entry was “inactive”.
On to `CC(=O)c1ccccn1`, for which the Potency entry is “inactive”.
Regarding `CC(=O)Oc1ccccc1C(=O)Nc1ncc([N+](=O)[O-])s1`, the Potency entry was “inactive”.
Take `CC(C)Oc1ccc2c(=O)c(-c3ccccc3)coc2c1`: the Potency result was “inactive”.
The same measure, in the same setting: for `Oc1ccc(O)cc1` the value was “inactive”; for `OC[C@H]1O[C@@H]2O[C@H]3[C@H](O)[C@@H](O)[C@@H](O[C@H]4[C@H](O)[C@@H](O)[C@@H](O[C@H]5[C@H](O)[C@@H](O)[C@@H](O[C@H]6[C@H](O)[C@@H](O)[C@@H](O[C@H]7[C@H](O)[C@@H](O)[C@@H](O[C@H]8[C@H](O)[C@@H](O)[C@@H](O[C@H]1[C@H](O)[C@H]2O)O[C@@H]8CO)O[C@@H]7CO)O[C@@H]6CO)O[C@@H]5CO)O[C@@H]4CO)O[C@@H]3CO`, “inactive”.
In the case of `CN(C)CCC=C1c2ccccc2CCc2ccccc21`, the “cytotoxicity increase” value was 16.8% [at 35.3 µM] (inactive).
For the molecule `O=C(Nc1ccc([N+](=O)[O-])cc1Cl)c1cc(Cl)ccc1O`, the Potency was 24.5 µM (active) and 13.1 µM (active).
On the same count and under the same terms, for `Brc1cc(Oc2cc(Br)c(Br)c(Br)c2Br)c(Br)c(Br)c1Br` the value was “inactive”; for `CCC(C)c1ccccc1O` (centres undefined), 34.4 µM (active).
On to `S=C(NC1CCCCC1)NC1CCCCC1`, for which the Potency entry was “inactive”.
On to `CCCCOCCOCCO`, for which the Potency entry was “inactive”.
For `O=C(COc1ccc(Cl)cc1)N1CCN(Cc2ccc3c(c2)OCO3)CC1`, the Potency entry was “inactive”.
For `O=C(c1ccc(OCCN2CCCCC2)cc1)c1c(-c2ccc(O)cc2)sc2cc(O)ccc12`, the Potency was 55 µM (active) and 54.9 µM (active).
Take `CC(C)OC(=O)C(C)(C)Oc1ccc(C(=O)c2ccc(Cl)cc2)cc1`: the Potency result is “inactive”.
In the case of `O=C(/C=C/C=C/c1ccc2c(c1)OCO2)N1CCCCC1`, the Potency result was “inactive”.

Another experiment can be described thus: qHTS RealTime-Glo MT Cell Viability Assay in HepG2 cells - 8 hour (AID 1224873). Further: nearly all actives have a fitted effect of over 55% in size. The note with it: RealTime-Glo luminescence; series mostly up to 76.8 µM; viability change, negative = cytotoxic: at the top concentration. The essentials:
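HepG2 cells mixed with RealTime-Glo MT reagents (NanoLuc plus cell-permeant prosubstrate) were seeded at 600 cells/well, incubated 5 h at 37 C/5% CO2, then pinned with compounds in DMSO; nonlytic luminescence tracked viability during 40 h treatment.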
On the technique in general: qHTS replaces the single test concentration by a dilution series.
For the molecule `CCC(C)OC(=O)c1ccc(O)cc1` (centres undefined), the Potency result is “inactive”.
For the molecule `C/C=C/C(=O)O`, the Potency result is “inactive”.
As for `Cn1cnc([N+](=O)[O-])c1Sc1ncnc2nc[nH]c12`, the Potency entry was “inactive”.
Turning to `Cc1cccc(N(C)C(=S)Oc2ccc3ccccc3c2)c1`, the “viability change, negative = cytotoxic” value is -23.9% [at 35.3 µM] (inactive).
`O=C=Nc1ccc(Cc2ccc(N=C=O)cc2)cc1`: the Potency result is “inactive”.
Consider `O=CCc1ccccc1`, for which the Potency entry was “inactive”.
As to `CC(C(=O)O)c1cccc(C(=O)c2ccccc2)c1` (centres undefined), the Potency result is “inactive”.
Still for that read-out and setting: for `CC(=O)C1(C)CC2=C(CCCC2(C)C)CC1C` (centres undefined) the value was “inactive”; for `c1cc(N(CC2CO2)CC2CO2)ccc1OCC1CO1` (centres undefined), “inactive”.
In the case of `Nc1ccccc1N`, the Potency entry was “inactive”.
Regarding `CCOCCOCCO`, the Potency entry is “inactive”.
On to `CN(C)C(=N)N=C(N)N`, for which the Potency entry is “inactive”.
As to `COC(C)COC(C)COC(C)CO` (centres undefined), the Potency entry is “inactive”.
In the case of `O=C1c2cccc(O)c2C(=O)c2c(O)cccc21`, the Potency entry was “inactive”.
Regarding `O=C(O)c1ccccc1Nc1cccc(C(F)(F)F)c1`, the Potency result is “inactive”.
The same measure, in the same setting: the same measure for `O=C(Nc1ccc(Cl)cc1)Nc1ccc(Cl)c(Cl)c1`: “inactive”; for `C#C[C@]1(O)CC[C@H]2[C@@H]3CCc4cc(OC)ccc4[C@H]3CC[C@@]21C`: “inactive”; for `O=C(c1ccccc1)c1ccccc1O`: “inactive”.
Take `CCCCc1oc2ccccc2c1C(=O)c1cc(I)c(OCCN(CC)CC)c(I)c1`: the Potency was 39.2 µM (active).
`CCCCC(CC)COC(=O)c1ccc(N(C)C)cc1` (centres undefined): the Potency result was “inactive”.
With `C=CC(C)(CCC=C(C)C)OC(C)=O` (centres undefined), the Potency entry is “inactive”.
Regarding `COc1ccccc1/C=C/C=O`, the Potency result was “inactive”.
With `CC(=O)c1ccccn1`, the Potency entry was “inactive”.
Turning to `CC(=O)Oc1ccccc1C(=O)Nc1ncc([N+](=O)[O-])s1`, the Potency result is “inactive”.
In the case of `CC(C)Oc1ccc2c(=O)c(-c3ccccc3)coc2c1`, the Potency entry is “inactive”.
As to `Oc1ccc(O)cc1`, the Potency result is “inactive”.
For the molecule `OC[C@H]1O[C@@H]2O[C@H]3[C@H](O)[C@@H](O)[C@@H](O[C@H]4[C@H](O)[C@@H](O)[C@@H](O[C@H]5[C@H](O)[C@@H](O)[C@@H](O[C@H]6[C@H](O)[C@@H](O)[C@@H](O[C@H]7[C@H](O)[C@@H](O)[C@@H](O[C@H]8[C@H](O)[C@@H](O)[C@@H](O[C@H]1[C@H](O)[C@H]2O)O[C@@H]8CO)O[C@@H]7CO)O[C@@H]6CO)O[C@@H]5CO)O[C@@H]4CO)O[C@@H]3CO`, the Potency entry is “inactive”.
In the case of `CN(C)CCC=C1c2ccccc2CCc2ccccc21`, the Potency result is “inactive”.
As for `O=C(Nc1ccc([N+](=O)[O-])cc1Cl)c1cc(Cl)ccc1O`, the Potency result is “inactive”.
For the molecule `Brc1cc(Oc2cc(Br)c(Br)c(Br)c2Br)c(Br)c(Br)c1Br`, the Potency entry is “inactive”.
In the case of `CCC(C)c1ccccc1O` (centres undefined), the Potency entry is “inactive”.
Consider `S=C(NC1CCCCC1)NC1CCCCC1`, for which the Potency result was “inactive”.
In the case of `CCCCOCCOCCO`, the Potency result was “inactive”.
The same measure, in the same setting: the same measure for `O=C(COc1ccc(Cl)cc1)N1CCN(Cc2ccc3c(c2)OCO3)CC1`: “inactive”.
For `O=C(c1ccc(OCCN2CCCCC2)cc1)c1c(-c2ccc(O)cc2)sc2cc(O)ccc12`, the “viability change, negative = cytotoxic” value was -3.4% [at 35.3 µM] (inactive).
Consider `CC(C)OC(=O)C(C)(C)Oc1ccc(C(=O)c2ccc(Cl)cc2)cc1`, for which the Potency entry was “inactive”.
Take `O=C(/C=C/C=C/c1ccc2c(c1)OCO2)N1CCCCC1`: the Potency result was “inactive”.
